The campaign covered roughly 44,000 sequences. About 3,500 (8%) were called active. Rule as the data show it: active = GI50 up to about 1.1 µM and inactive = higher. The list is a sample of the results. Potency and affinity values are given separately.

The assay relates to PC-3.
One may read the GI50 as the concentration at which growth is held to half of that of the control. Read a low GI50 as more potent growth inhibition. “[Bis(aminomethyl)pentamethylenesilane]tetrachloropaltinum(IV), CHEMBL2146204” gave a GI50 of 1.83 µM. Under “[Bis(aminomethyl)dimethylsilane]tetrachloroplatinum(IV), CHEMBL2146190” stands 22.9 µM; under “[Bis(aminomethyl)tetramethylenesilane]tetrachloropaltinum(IV), CHEMBL2146189”, 8.36 µM. Under CISPLATIN, CHEMBL11359 stands 5.01 µM; under “[Bis(aminomethyl)tetramethylenesilane]dichloropaltinum(II), CHEMBL2146205”, 7.19 µM. Under “[Bis(aminomethyl)pentamethylenesilane]dichloropaltinum(II), CHEMBL2146202” stands 1.64 µM.

(Values after ChEMBL document CHEMBL1201862, “PubChem BioAssay data set” (2004).)
